Screens (PubChem BioAssay)
PAFAH2 inh = inhibitors of human PAFAH2; Q99487; recombinant PAFAH2, FP-rhodamine activity probe, fluorescence polarization; inhibition, % at 3.39 µM; 340,000 tested, 0.99% active;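 active = inhibition above the mean over all tested compounds plus 3 SD, cut at about 30% in these data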;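 also: inhibitors block probe labeling of enzyme so polarization drops; 0% = enzyme with DMSO and 100% = wells lacking PAFAH2 protein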
PME-1 primary = blocks human protein phosphatase methylesterase 1. inhibition, % at 5.9 µM. recombinant PME-1, FP-Rh probe fluorescence polarization. 320,000 tested, 0.53% active;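 active = inhibition above the campaign mean of all compounds plus 3 SD, cut at about 26% in these data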;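 also: competitive labeling of PME-1 active site by serine hydrolase directed probe; 0% = PME-1 with DMSO and 100% = wells lacking PME-1 enzyme; inhibitors block probe labeling so polarization falls and inhibition rises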
Target sequence (Q9Y570 whole entry, looked up): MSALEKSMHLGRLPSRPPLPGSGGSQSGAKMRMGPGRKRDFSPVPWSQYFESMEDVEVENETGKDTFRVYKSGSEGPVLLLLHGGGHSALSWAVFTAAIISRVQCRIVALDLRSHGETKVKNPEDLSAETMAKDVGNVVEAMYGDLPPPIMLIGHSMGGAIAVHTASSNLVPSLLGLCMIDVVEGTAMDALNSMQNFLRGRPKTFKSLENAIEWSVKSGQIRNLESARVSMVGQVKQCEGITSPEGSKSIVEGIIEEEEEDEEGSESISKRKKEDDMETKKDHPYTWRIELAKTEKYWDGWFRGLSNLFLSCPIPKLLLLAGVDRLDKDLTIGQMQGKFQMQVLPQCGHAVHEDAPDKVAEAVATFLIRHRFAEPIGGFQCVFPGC
pPAFAH inh = inhibitors of human plasma PAF acetylhydrolase (pPAFAH); recombinant pPAFAH, FP-rhodamine probe fluorescence polarization; Q13093; inhibition, % at 3.39 µM; 330,000 tested, 1.5% active; AID 463082;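 active = inhibition above the mean inhibition across the screen plus 3 SD, cut at about 25% in these data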;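 also: inhibitors block binding of the rhodamine activity-based probe so polarization drops; 0% = enzyme with DMSO and 100% = wells lacking pPAFAH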
Fam108B inh = counter-screen for RBBP9 inhibitors: inhibitors of mouse Fam108B. recombinant Fam108B, FP-Rh probe fluorescence polarization. inhibition, % at 9.51 µM. 300,000 tested, 0.33% active. AID 1947;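 active = inhibition above the screen mean inhibition plus 3 SD, computed separately per campaign, cut at about 18% in these data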;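 also: inhibitors lower polarization as less probe binds the enzyme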
PAFAH1B3 inh = PAFAH1B3 (human) inhibition; 340,000 tested, 0.28% active; inhibition, % at 3.39 µM; recombinant PAFAH1B3, FP-rhodamine probe, fluorescence polarization; AID 492972;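 active = inhibition above the screen-wide average of all tested compounds plus 3 SD, cut at about 25% in these data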;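 also: 0% = enzyme with DMSO only and 100% = wells lacking PAFAH1B3 protein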
Target sequence (Q15102 whole entry, looked up): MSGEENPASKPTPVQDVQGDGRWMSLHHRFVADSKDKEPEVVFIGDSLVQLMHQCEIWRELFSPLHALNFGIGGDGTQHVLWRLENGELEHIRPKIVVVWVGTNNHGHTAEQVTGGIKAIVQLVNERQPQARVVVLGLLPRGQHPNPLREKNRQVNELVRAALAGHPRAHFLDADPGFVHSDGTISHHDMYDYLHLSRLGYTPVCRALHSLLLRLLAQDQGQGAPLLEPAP
PAFAH1B2 inh = inhibitors of human PAFAH1B2. recombinant PAFAH1B2, FP-rhodamine activity probe, fluorescence polarization. inhibition, % at 3.39 µM. 340,000 tested, 1.2% active. AID 492953;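 active = inhibition above the mean of all tested compounds plus 3 SD, cut at about 24% in these data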;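 also: 0% = enzyme with DMSO and 100% = wells lacking PAFAH1B2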
Numbers without * were called inactive; x = no result shown. In the library only some 2.9% were active in any assay of this set; here they are far more common.

SMILES | PAFAH2 inh | PME-1 primary | pPAFAH inh | Fam108B inh | PAFAH1B3 inh | PAFAH1B2 inh
COc1ccc(NC(=O)C2CCC2)cc1S(=O)(=O)Nc1cc(C)ccc1Br | 0 | x | 29* | x | 6 | 5
CCOC(=O)CC1=C(C(=O)OCC)C(c2ccc(OC)cc2OC)C(C#N)=C(N)O1 (stereo not drawn) | 8 | 0 | 5 | 2 | 5 | 8
CCc1nnc(NC(=O)C23CC4CC(CC(C4)C2)C3)s1 | 9 | -4 | 5 | 2 | 6 | 30*
Cc1cccc(NC(=O)CN2CCN(CC(=O)NCc3ccc(Cl)cc3Cl)CC2)c1C | 7 | 5 | 3 | x | 0 | 4
COc1ccc(C=Nc2cccnc2N)cc1 | 4 | -3 | 27* | -4 | 7 | -2
COc1ccc(-c2cc(=O)n(-c3ccc([N+](=O)[O-])cc3)[nH]2)cc1 | 19 | 20 | 1 | 3 | 13 | 5
Cc1noc(C)c1COc1ccccc1C(=O)NC(C)c1ccc(Cl)cc1 (stereo not drawn) | 0 | 2 | -4 | x | 9 | 32*
O=C(O)CCN1C(=O)/C(=C\c2ccc(OCc3ccccc3)c(OCc3ccccc3)c2)SC1=S | -4 | 2 | 9 | 0 | 4 | -1
CCOC(=O)N1CCC2(CC1)C(C#N)=C(N)Oc1n[nH]c(CSc3ccc(C)cc3)c12 | 2 | 8 | 6 | 2 | 3 | 27*
CCC(C)c1ccc(C2C3=C(Nc4nc(N)[nH]c(=O)c42)c2ccccc2C3=O)cc1 (stereo not drawn) | -2 | 1 | 25* | 2 | -1 | -2
Cc1ccc(C(=O)N2CCN(S(=O)(=O)c3ccc(C(C)C)cc3)CC2)s1 | 2 | 4 | 2 | 1 | 3 | -2
CC(=O)Nc1ccc(C2=NN(Cc3nnc(-c4ccccc4)o3)C(=O)SC2)cc1 | -3 | 7 | -1 | 10 | -11 | -1
CCOC(=O)NC(=O)/C(C#N)=C\NNc1ncc(C(F)(F)F)cc1Cl | -2 | -3 | -7 | -2 | -4 | 6
Fc1ccccc1-n1cc(-c2ccccc2)[nH]c1=S | 7 | 3 | 13 | -5 | 3 | 4
O=C(Cn1c(=O)oc2ccccc21)Nc1ccc(Br)cc1 | -2 | 3 | -5 | 0 | 8 | -1
Cc1ccc(S(=O)(=O)N2CCN(C(=O)CSc3ccc(F)cc3)CC2)cc1 | 2 | 1 | 2 | 0 | 15 | 26*
O=C(Nc1ccccc1C(=O)O)c1cc(S(=O)(=O)Nc2cccc(F)c2)ccc1Cl | -8 | -1 | 31* | -4 | 1 | 4
N#CC1=C(N)C(C#N)(C#N)C(c2cccnc2)C2CN(C(=O)OCc3ccccc3)CC=C12 (stereo not drawn) | 16 | 28* | 9 | 0 | -2 | 2
CC(NC(=O)/C=C/c1cnc2ccccc2n1)C12CC3CC(CC(C3)C1)C2 (stereo not drawn) | 12 | -4 | 5 | -2 | 8 | 24*
COc1ccc2c3c(cccc13)C(=O)CC2 | 126* | x | x | x | 110* | 100*
O=C(CN1c2cccc3cccc(c23)S1(=O)=O)NC1CCCCC1 | 7 | x | 30* | x | 0 | 6
Cc1nc(S/C(=C/c2ccc(-c3ccc(C(=O)O)cc3)o2)C(=O)O)n[nH]1 | 14 | -5 | 33* | 3 | 20 | 1
COc1ccc(C(=O)COC(=O)c2ccc(NC(C)=O)cc2)cc1[N+](=O)[O-] | 12 | -1 | 3 | -4 | 3 | 0
O=C(N/N=C/c1c[nH]c2ccccc12)c1cc(-c2cccc3ccccc23)n[nH]1 | -17 | 28* | 12 | 3 | 10 | 0
CCOc1ccccc1C=C1SC(=S)N(CC)C1=O | -2 | x | x | x | 12 | -3
SMILES | PAFAH2 inh | PME-1 primary | pPAFAH inh | Fam108B inh | PAFAH1B3 inh | PAFAH1B2 inh
COc1ccc(-c2cc(C(F)(F)F)nc(S(C)(=O)=O)n2)cc1 | -2 | -18 | 29* | -15 | 0 | -5
S=c1[nH]nc(-c2ccccc2Br)n1Cc1ccccc1 | 2 | 0 | 0 | 0 | 2 | 29*
CC(C)c1ccc(/C=C/C(=O)NC2=NCCS2)cc1 | x | -36 | 4 | -4 | x | x
Cc1ccc(C)c(SCC(=O)OCC(=O)c2ccco2)c1 | 15 | 1 | 28* | 0 | 6 | 1
Cc1cc([N+](=O)[O-])ccc1-c1ccc(C2Nc3ccccc3C(=O)N2O)o1 (stereo not drawn) | -1 | 37* | 10 | -1 | 9 | 0
COc1ccc(N(CC(=O)NCCC2=CCCCC2)S(=O)(=O)c2ccccc2)cc1 | -2 | -1 | 3 | -1 | 5 | 12
O=C(O/N=C1/CCCc2occc21)c1ccc(Cl)cc1Cl | 8 | -4 | 0 | -1 | 2 | 34*
CC(=O)c1cccc(Nc2nc(-c3ccccc3)nc3ccccc23)c1 | -2 | 0 | -4 | 3 | 10 | -4
CC(=O)Nc1ccc(N2Cc3ccccc3C2)cc1 | -2 | -2 | 3 | 0 | 7 | -3
CS(=O)(=O)C1=C(O)C(=O)N(CCCC(=O)O)C1c1ccccc1F (stereo not drawn) | 3 | -4 | 1 | 1 | -4 | -1
Cc1ccc(S(=O)(=O)Nc2ccc3c(c2)n(C)c(=O)n3C)c(C)c1 | 8 | -8 | -6 | -4 | 3 | 4
CCOC(=O)C1Nc2ccc(C)cc2C2C=CCC12 (stereo not drawn) | 8 | 9 | 22 | 2 | 4 | -1
O=C(CCNc1cc(Cl)cc(Cl)c1)c1ccco1 | 10 | 2 | 1 | 4 | 2 | 0
Cc1cc(=O)[nH]c(SCC(=O)Nc2nc3ccccc3s2)n1 | 8 | 2 | 2 | -1 | 5 | 0
CCC(=O)OCC(=O)Nc1cc(C)c(C)cc1[N+](=O)[O-] | 15 | 2 | 1 | -2 | 0 | 9
Cc1cc(Cl)ccc1NC(=O)COC(=O)CCNS(=O)(=O)c1ccccc1 | 3 | -1 | 34* | x | -1 | 4
CN(C)C(=O)CCc1ccc2c3c([nH]c2c1)[C@]1(CCC2CCCC2)[C@@H](C(=O)N2CCOCC2)C[C@H](CC(=O)NCC24CC5CC(CC(C5)C2)C4)C(=O)N1CC3 | 2 | x | 8 | x | 8 | 2
O=S(=O)(c1ccc(Br)cc1)N1CCN=C1SCc1cccnc1 | 3 | 3 | -5 | -2 | 4 | 25*
NC(=O)c1ccc(NC(=O)CCCN2C(=O)NC3(CCCC3)C2=O)cc1 | 7 | -3 | -4 | x | 3 | 6
Cc1[nH]n(-c2ccccc2)c(=O)c1C(C[N+](=O)[O-])c1ccc(Br)cc1 (stereo not drawn) | 7 | 1 | 5 | 3 | 23 | 35*
CC[C@H](C)Cc1cn([C@@H](CCCN=C(NC(=O)OC(C)(C)C)NC(=O)OC(C)(C)C)C(=O)NCCCCCCCCCCC(=O)N2CCN(C(=O)OC(C)(C)C)CC2)nn1 | 4 | 5 | 9 | 1 | 27* | 12
O=C(NCCCN1CCCC1=O)NC1CCCCC1 | 5 | -4 | -3 | 10 | 14 | 4
CC(C)NCC#CCOc1ccc(Cl)cc1 | 7 | 2 | 6 | -1 | 2 | 30*
